Among the data in PubChem BioAssay (NCI) are growth values, retold here.

The panel holds about 83,000 compounds, 20% with a hit somewhere; the sample as a whole holds those more often.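 The endpoint reported here, percent growth, reads 100 for growth as untreated, 0 for no net growth and -100 for all cells dead.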 Unmarked numbers belong to inactive results. Calls of active or inactive are those of the source. The calls were made as follows: active = growth percent below 10; inactive = the rest.

The first assay concerns TK-10 renal. The experiment in a line: NCI-60 one-dose screen, 48 h (100 = growth as untreated, 0 = no growth, -100 = all killed). As to conditions: 10 µM.
For `COc1ccc(C2c3sc4ccc(C)cc4c3Oc3nc(N)nc(N)c32)cc1` (stereo not drawn), the growth was 125%.
Same read-out and setting: with `Cc1cc(N=C2NC(=O)S/C2=C\c2ccc(F)cc2)n[nH]1` the figure was 32.7%; with `Cn1cc(-c2nnc(N)nc2-c2c[nH]c3ccccc23)c2cc(Br)cnc21`, 61.4%; with `O=C(CC(=O)Nc1ccc(Oc2ncnc3scc(Nc4n[nH]c(=S)s4)c23)cc1)Nc1ccc(Cl)cc1`, 137%.
Same read-out and setting: in the case of `O=C1NC2C=CC=CC2/C1=C1/SC(=S)N(C2CC(=O)N(c3ccc(Br)cc3)C2=O)C1=O` (stereo not drawn) it was 124%.
Consider `CC1(C)CC(=O)C2=C(C1)N(Cc1ccc(C(=O)O)cc1)C1=C(C(=O)CC(C)(C)C1)C2c1ccc(Cl)cc1`, for which the growth is 92.2%.
For `Cc1ccc2c(c1)C(=O)/C(=C/c1ccc([N+](=O)[O-])cc1)S2`, the growth was 135%.
Take `O=C(Nc1ccc(OCc2ccc(Cl)cc2)cc1)Nc1ccc(Cl)c(C(F)(F)F)c1`: the growth was 18.5%.
`Cn1cc(-c2nc(N)nnc2-c2c[nH]c3ccccc23)c2cc(Br)cnc21`: the growth was 64.2%.
Same read-out and setting: in the case of `O=C(CSc1nc2ccccc2c(=O)n1-c1ccc(Cl)cc1)Nc1ccc(-c2nc3ccccc3[nH]2)cc1` it was -31.9% (active).
With `Cc1ccc2c(c1)C(=O)/C(=C/c1c[nH]c3ccccc13)S2`, the growth was 105%.
On the same count and under the same terms, with `COc1cccc(O)c1/C=C1\SCc2cc3c(OC)cccc3[o+]c21` the figure was 111%; with `COc1cc(C2CC(c3ccc(Oc4ccc(Cl)cc4)cc3)=NN2c2nc(-c3ccc(Cl)cc3)c(C#N)c(N3CCOCC3)n2)cc(OC)c1OC` (stereo not drawn), 96.1%; with `O=C(Nc1ccc(OCC(=O)c2ccc(Cl)cc2)cc1)Nc1ccc(Cl)c(C(F)(F)F)c1`, 71.9%.
Same read-out and setting: with `Cc1ccc2sc3c(c2c1)Oc1nc[nH]c(=O)c1C3c1cccc(F)c1` (stereo not drawn) the figure was 154%; with `Cc1cc(N=C2NC(=O)/C(=C/c3cc(C(C)(C)C)c(O)c(C(C)(C)C)c3)S2)n[nH]1`, -11.6% (active); with `COc1ccc(C2c3sc4ccc(C)cc4c3Oc3nc[nH]c(=O)c32)cc1` (stereo not drawn), 137%.
On to `COc1cccc(C(=O)CSc2nc(-c3ccc(OCc4ccccc4)c(OC)c3)c(C#N)c(=O)[nH]2)c1`, for which the growth is 94.7%.
On the same count and under the same terms, in the case of `Cc1ccc(COc2ccc(NC(=O)Nc3ccc(Cl)c(C(F)(F)F)c3)cc2)cc1` it was 77.9%; in that of `CC(C)(C)c1cc(/C=C2\S/C(=N/c3ncn[nH]3)NC2=O)cc(C(C)(C)C)c1O`, 24%; in that of `Cn1cc(/C=C(/SS/C(=C/c2cn(C)c3cccc(C(=O)O)c23)C(=O)O)C(=O)O)c2c(C(=O)O)cccc21`, 93%.
On the same count and under the same terms, with `COc1ccc(C(=O)COc2ccc(NC(=O)Nc3ccccc3)cc2)cc1` the figure was 101%; with `CCn1c(SCC(=O)Nc2ccc(-c3nc4ccccc4[nH]3)cc2)nc2ccccc2c1=O`, -95.4% (active); with `O=C(Nc1ccc(OCc2ccc(F)cc2)cc1)Nc1ccc(Cl)c(C(F)(F)F)c1`, 20.2%.
Same read-out and setting: with `O=C(CC(=O)Nc1ccc(Oc2ncnc3scc(Nc4n[nH]c(=S)s4)c23)cc1)Nc1ccc(Br)cc1` the figure was 146%.
With `COc1ccc(C(=O)COc2ccc(NC(=O)Nc3ccc(Cl)c(C(F)(F)F)c3)cc2)cc1`, the growth is 46.8%.
Same read-out and setting: in the case of `O=C(Nc1ccc(Oc2ncnc3scc(Nc4n[nH]c(=S)s4)c23)cc1)C1(C(=O)Nc2cccc(C(F)(F)F)c2)CC1` it was 143%; in that of `O=C1NC(=S)S/C1=C\c1cn(-c2ccccc2)nc1-c1ccc([N+](=O)[O-])cc1`, 19.3%; in that of `O=C(CSc1nc2ccccc2c(=O)n1-c1ccc(Cl)cc1)Nc1ccc(-c2nc3ccc([N+](=O)[O-])cc3[nH]2)cc1`, 89.9%.

The subject of the next assay is ACHN renal. The description is as above. As to conditions: 10 µM.
For the molecule `COc1ccc(C2c3sc4ccc(C)cc4c3Oc3nc(N)nc(N)c32)cc1` (stereo not drawn), the growth is 94.4%.
Same read-out and setting: in the case of `Cc1cc(N=C2NC(=O)S/C2=C\c2ccc(F)cc2)n[nH]1` it was 27.4%; in that of `Cn1cc(-c2nnc(N)nc2-c2c[nH]c3ccccc23)c2cc(Br)cnc21`, 39.7%.
Still for that read-out and setting: in the case of `O=C(CC(=O)Nc1ccc(Oc2ncnc3scc(Nc4n[nH]c(=S)s4)c23)cc1)Nc1ccc(Cl)cc1` it was 77.4%.
The same measure, in the same setting: in the case of `O=C1NC2C=CC=CC2/C1=C1/SC(=S)N(C2CC(=O)N(c3ccc(Br)cc3)C2=O)C1=O` (stereo not drawn) it was 94.1%; in that of `CC1(C)CC(=O)C2=C(C1)N(Cc1ccc(C(=O)O)cc1)C1=C(C(=O)CC(C)(C)C1)C2c1ccc(Cl)cc1`, 116%.
`Cc1ccc2c(c1)C(=O)/C(=C/c1ccc([N+](=O)[O-])cc1)S2`: the growth was 102%.
Still for that read-out and setting: in the case of `O=C(Nc1ccc(OCc2ccc(Cl)cc2)cc1)Nc1ccc(Cl)c(C(F)(F)F)c1` it was 11.2%.
Still for that read-out and setting: with `Cn1cc(-c2nc(N)nnc2-c2c[nH]c3ccccc23)c2cc(Br)cnc21` the figure was 19.2%; with `O=C(CSc1nc2ccccc2c(=O)n1-c1ccc(Cl)cc1)Nc1ccc(-c2nc3ccccc3[nH]2)cc1`, 3.26% (active); with `Cc1ccc2c(c1)C(=O)/C(=C/c1c[nH]c3ccccc13)S2`, 58.2%.
On the same count and under the same terms, with `COc1cccc(O)c1/C=C1\SCc2cc3c(OC)cccc3[o+]c21` the figure was 104%; with `COc1cc(C2CC(c3ccc(Oc4ccc(Cl)cc4)cc3)=NN2c2nc(-c3ccc(Cl)cc3)c(C#N)c(N3CCOCC3)n2)cc(OC)c1OC` (stereo not drawn), 96.5%; with `O=C(Nc1ccc(OCC(=O)c2ccc(Cl)cc2)cc1)Nc1ccc(Cl)c(C(F)(F)F)c1`, 16.8%.
For the molecule `Cc1ccc2sc3c(c2c1)Oc1nc[nH]c(=O)c1C3c1cccc(F)c1` (stereo not drawn), the growth is 97%.
`Cc1cc(N=C2NC(=O)/C(=C/c3cc(C(C)(C)C)c(O)c(C(C)(C)C)c3)S2)n[nH]1`: the growth is 14%.
As to `COc1ccc(C2c3sc4ccc(C)cc4c3Oc3nc[nH]c(=O)c32)cc1` (stereo not drawn), the growth was 106%.
Consider `COc1cccc(C(=O)CSc2nc(-c3ccc(OCc4ccccc4)c(OC)c3)c(C#N)c(=O)[nH]2)c1`, for which the growth was 99.9%.
Take `Cc1ccc(COc2ccc(NC(=O)Nc3ccc(Cl)c(C(F)(F)F)c3)cc2)cc1`: the growth is 56.8%.
`CC(C)(C)c1cc(/C=C2\S/C(=N/c3ncn[nH]3)NC2=O)cc(C(C)(C)C)c1O`: the growth is 18.2%.
As for `Cn1cc(/C=C(/SS/C(=C/c2cn(C)c3cccc(C(=O)O)c23)C(=O)O)C(=O)O)c2c(C(=O)O)cccc21`, the growth is 110%.
On the same count and under the same terms, in the case of `COc1ccc(C(=O)COc2ccc(NC(=O)Nc3ccccc3)cc2)cc1` it was 98%; in that of `CCn1c(SCC(=O)Nc2ccc(-c3nc4ccccc4[nH]3)cc2)nc2ccccc2c1=O`, -86.4% (active).
As to `O=C(Nc1ccc(OCc2ccc(F)cc2)cc1)Nc1ccc(Cl)c(C(F)(F)F)c1`, the growth was 14.6%.
The same measure, in the same setting: with `O=C(CC(=O)Nc1ccc(Oc2ncnc3scc(Nc4n[nH]c(=S)s4)c23)cc1)Nc1ccc(Br)cc1` the figure was 106%.
For the molecule `COc1ccc(C(=O)COc2ccc(NC(=O)Nc3ccc(Cl)c(C(F)(F)F)c3)cc2)cc1`, the growth was 17.9%.
The same measure, in the same setting: with `O=C(Nc1ccc(Oc2ncnc3scc(Nc4n[nH]c(=S)s4)c23)cc1)C1(C(=O)Nc2cccc(C(F)(F)F)c2)CC1` the figure was 95.6%.
With `O=C1NC(=S)S/C1=C\c1cn(-c2ccccc2)nc1-c1ccc([N+](=O)[O-])cc1`, the growth was 12.6%.
The same measure, in the same setting: with `O=C(CSc1nc2ccccc2c(=O)n1-c1ccc(Cl)cc1)Nc1ccc(-c2nc3ccc([N+](=O)[O-])cc3[nH]2)cc1` the figure was 45.5%.
